Giardia kill = kills Giardia lamblia; Giardia lamblia trophozoite viability; 0.15% of 340,000 active; activity change, % at 7.66 µM, hits read low; in the data active = activity change below about -80%; inconclusive = between about -30% and that limit;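 also: parasites exposed to compound for two days anaerobically before the ATP read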
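Trophozoites 100 cells/well + cpd; 48 hrs, 37 deg C, anaerobic. ATPLite 1-Step added, 15-30 min RT, luminescence read (ATP-based viability).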
TDP1 cell noCPT = qHTS for Inhibitors of human tyrosyl-DNA phosphodiesterase 1 (TDP1): qHTS in cells in absence of CPT; DT40 Tdp1-/- hTDP1 cells, no CPT, ATP luminescence, 48 h; Potency, µM (highest dose often 46.2 µM), hits mostly inhibitors; 15% of 420,000 active; also: nearly all actives have a fitted effect of over 55% in size
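Luminescent ATP content (CellTiter-Glo) served as the growth readout. Knockout chicken DT40 cells expressing human TDP1 were exposed to compounds without camptothecin for a minimum 48 hr at 37 °C.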
TDP1 cell CPT = DT40-hTDP1 cell growth loss with CPT | 12% of 420,000 active | chicken DT40 Tdp1-/-;hTDP1 cells + 20 nM CPT, ATP luminescence, 48 h | Potency, µM (series often up to 46.2 µM), usual class: inhibitors; also: nearly all actives have a fitted effect of over 55% in size
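Cell growth measured by CellTiter-Glo luminescence after a minimum 48 h, 37 C compound exposure with 20 nM CPT in Tdp1-knockout DT40 cells stably expressing hTDP1, seeded 400/well; qHTS titration format.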
IL1B secr inh = inflammasome signaling inhibition, IL-1 beta readout. THP-1 LPS/ATP IL-1B secretion, AlphaLISA, 16 h; hits give low values. activity change, % at 57.5 µM. 4.7% of 360,000 active; in the data active = activity change below about -50%; inconclusive = mostly about -30% to -49%
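THP-1 cells pretreated 1 hr with compounds (up to 57.5 uM final), then stimulated with LPS (250 ng/mL final) plus ATP (1.25 mM final); secreted IL-1B measured by AlphaLISA after 16 hr, decreased signal indicating inhibition.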
ELG1 DNA repair = blocks ELG1-dependent DNA repair in HEK293T cells; HEK293T ELG1-luciferase reporter, luminescence, 16 h; DNA damage induced by 5-fluorouridine; AID 504467; Potency, µM (highest dose often 46.1 µM), usual class: inhibitors; 2.3% of 330,000 active; also: nearly all actives have a fitted effect of over 55% in size
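Quantitative HTS, concentration-response format. 2,000 cells/well co-treated with 5-fluorouridine and compound, 16 hr in 5% CO2 at 37 °C; ONE-Glo luminescence read after 30 min.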
TDP1 inh = inhibitors of human tyrosyl-DNA phosphodiesterase TDP1 | recombinant TDP1, AlphaScreen DNA substrate cleavage | Potency, µM (highest dose often 130 µM), actives largely listed as inhibitors | 0.28% of 350,000 active; also: nearly all actives have a fitted effect of over 40% in size
Target sequence (Q9NUW8 whole entry, looked up): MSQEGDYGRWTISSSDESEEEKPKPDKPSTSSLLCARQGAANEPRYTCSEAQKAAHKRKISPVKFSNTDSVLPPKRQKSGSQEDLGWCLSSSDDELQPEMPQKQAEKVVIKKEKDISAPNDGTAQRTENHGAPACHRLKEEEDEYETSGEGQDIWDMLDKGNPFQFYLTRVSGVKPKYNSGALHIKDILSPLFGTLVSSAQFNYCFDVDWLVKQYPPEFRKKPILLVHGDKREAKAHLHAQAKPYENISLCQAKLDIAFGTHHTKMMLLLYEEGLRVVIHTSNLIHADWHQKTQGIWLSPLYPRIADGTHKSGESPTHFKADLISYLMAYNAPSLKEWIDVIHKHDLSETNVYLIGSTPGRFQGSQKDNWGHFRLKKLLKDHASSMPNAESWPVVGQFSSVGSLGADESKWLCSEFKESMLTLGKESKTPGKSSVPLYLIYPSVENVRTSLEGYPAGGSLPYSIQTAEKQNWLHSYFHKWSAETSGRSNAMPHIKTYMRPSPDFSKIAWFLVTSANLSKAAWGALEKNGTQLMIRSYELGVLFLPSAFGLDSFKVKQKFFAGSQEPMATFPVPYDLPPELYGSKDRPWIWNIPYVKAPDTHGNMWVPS
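Compounds were preincubated with Tdp1 (1 nM final) for 15 min at room temperature before substrate (15 nM final) started a 5 min reaction; beads (10 ug/ml final) were then added for 10 min before AlphaScreen detection.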
Hits are given with their value. An excerpt weighted towards active compounds, which were near 19% of everything screened. Unless noted, calls follow the shape of the dose curve; as a rule, active = well fitted curve in the direction sought with a large enough effect; inconclusive = small, poorly fitted or top-dose-only effect, or another doubt; inactive = no such curve, though single readings can be large; an effect the other way counts as inactive or inconclusive.

O=C(CN1CCN(C(=O)c2cccc(-n3cnnn3)c2)CC1)Nc1ccccc1Cl was read as Giardia kill inactive, TDP1 cell noCPT inconclusive, TDP1 cell CPT inactive, IL1B secr inh inactive, ELG1 DNA repair inconclusive and TDP1 inh inactive.
OC(c1cc(F)cc(Cl)c1)c1ncc(-c2cccc(C(F)(F)F)c2)[nH]1 (centres undefined) was read as TDP1 cell noCPT 13µM, TDP1 cell CPT 16.4µM and IL1B secr inh inactive.
CCn1nc(C)c(C(=O)Nc2cc(Oc3cc(C)cc(C)c3)cc([N+](=O)[O-])c2)c1C was read as Giardia kill inactive, TDP1 cell noCPT 21µM, TDP1 cell CPT inconclusive, IL1B secr inh inactive, ELG1 DNA repair 13µM and TDP1 inh inactive.
Screening Cc1ccc(NC(=O)CSc2nnc3nc(C)cc(C)n23)cc1 returned TDP1 cell noCPT inactive, TDP1 cell CPT inactive and TDP1 inh inactive.
For Nc1nnc(SCc2ccc(Cl)cc2)s1 the results were Giardia kill inactive, TDP1 cell noCPT inactive, TDP1 cell CPT inactive, IL1B secr inh inactive, ELG1 DNA repair inconclusive and TDP1 inh inactive.
For COC(=O)c1ccccc1NC(=O)CSc1nc2nc(C)cc(C)n2n1 the results were TDP1 inh inactive.
`COc1ccc(C/C(N)=N/OC(=O)c2cccc([N+](=O)[O-])c2)cc1` gave Giardia kill inactive, TDP1 cell noCPT inconclusive, TDP1 cell CPT inconclusive, IL1B secr inh inactive, ELG1 DNA repair inactive and TDP1 inh inactive.
For Cc1cc2ccccc2cc(C)c1=O the results were Giardia kill inactive, TDP1 cell noCPT inactive, TDP1 cell CPT inactive, IL1B secr inh inactive, ELG1 DNA repair inconclusive and TDP1 inh inactive.
For COc1ccccc1NC(=O)CN1CCN(CC(=O)Nc2ccc(Cl)c(C(F)(F)F)c2)CC1 the results were Giardia kill inactive, TDP1 cell noCPT 13µM, TDP1 cell CPT 14.6µM, IL1B secr inh -79.8, ELG1 DNA repair 18.4µM and TDP1 inh inactive.
`CCCN1CNc2c(c(=O)[nH]c(=S)n2CCc2ccsc2)C1` gave Giardia kill inconclusive, TDP1 cell noCPT inconclusive, TDP1 cell CPT inactive and TDP1 inh inactive.
Screening O=C(c1cc(-c2ccc(Br)cc2)n[nH]1)N1CCN(S(=O)(=O)c2ccc(Br)cc2)CC1 returned TDP1 cell noCPT 16µM, TDP1 cell CPT 15µM and TDP1 inh inactive.
Screening O=C1c2cccc3cccc(c23)C(=O)N1c1nccs1 returned Giardia kill inactive, TDP1 cell noCPT inactive, TDP1 cell CPT inactive, IL1B secr inh inactive, ELG1 DNA repair inconclusive and TDP1 inh inactive.
`CCOC(=O)c1ccc(NC(=O)COc2ccc(CNCCO)cc2OCC)cc1` gave Giardia kill inactive, TDP1 cell noCPT inactive, TDP1 cell CPT inactive, IL1B secr inh -102, ELG1 DNA repair inactive and TDP1 inh inactive.
For O=S(=O)(Nc1cc(O)cc2cccnc12)c1ccc(Br)s1 the results were TDP1 inh inactive.
`CCC(C)c1ccccc1NC(=S)NC(=O)c1ccco1` (centres undefined) gave Giardia kill inactive, TDP1 cell noCPT 13µM, TDP1 cell CPT 23.1µM, IL1B secr inh inactive, ELG1 DNA repair inconclusive and TDP1 inh inactive.
`COc1ccccc1CNC(=O)c1cc(C)nc2ccccc12` gave Giardia kill inactive, TDP1 cell noCPT inconclusive, TDP1 cell CPT inactive, IL1B secr inh inactive and ELG1 DNA repair inactive.
For O=C(CN1c2ccccc2Sc2ccccc21)NNC(=S)Nc1ccc(Cl)cc1 the results were Giardia kill inactive, TDP1 cell noCPT inactive, TDP1 cell CPT inactive, IL1B secr inh inactive and ELG1 DNA repair inconclusive.
For COC(=O)[C@@]12C[C@@H](CC(=O)N3CCN(C(=O)c4ccco4)CC3)C(=O)N(Cc3ccccc3)C1=CCC(C)(C)C2 the results were TDP1 cell noCPT 14.6µM, TDP1 cell CPT inconclusive and IL1B secr inh inactive.
Screening O=C1c2ccccc2N(Cc2ccc(Cl)cc2)C2=NCCN12 returned Giardia kill inactive, TDP1 cell noCPT inactive, TDP1 cell CPT inactive, IL1B secr inh inactive, ELG1 DNA repair inactive and TDP1 inh inactive.
For O=C(COC(=O)c1n[nH]c2ccccc12)NC1CCCCC1 the results were Giardia kill inactive, TDP1 cell noCPT inactive, TDP1 cell CPT inactive, IL1B secr inh inactive, ELG1 DNA repair inactive and TDP1 inh inactive.
`CCCCN(C)CCNC(=O)c1cc2c(-c3cccc(OC)c3)nn(C)c2s1` gave Giardia kill inactive, TDP1 cell noCPT 20.6µM, TDP1 cell CPT inconclusive, IL1B secr inh -86.7 and ELG1 DNA repair inactive.
For CCC(C)NC(=O)C1(NC(=O)Nc2ccccc2)CCCCC1 (centres undefined) the results were Giardia kill inactive, TDP1 cell noCPT 18µM, TDP1 cell CPT 16µM, IL1B secr inh inactive, ELG1 DNA repair inactive and TDP1 inh inactive.
Screening COc1ccccc1CN=Cc1[nH]c2ccc(Br)c(Cl)c2c1O returned Giardia kill inactive, TDP1 cell noCPT inconclusive, TDP1 cell CPT inconclusive, IL1B secr inh inactive, ELG1 DNA repair inactive and TDP1 inh inactive.
Screening Cc1ccccc1C(=O)Nc1nc(-c2ccc(Br)cc2)ns1 returned TDP1 cell noCPT 20.6µM, TDP1 cell CPT 16.4µM and TDP1 inh inactive.
`CCOC(=O)c1ccc(N2C(=O)C(O)=C(C(C)=O)C2c2ccccn2)cc1` (centres undefined) gave Giardia kill inactive, TDP1 cell noCPT inactive, TDP1 cell CPT inactive, IL1B secr inh inactive, ELG1 DNA repair inconclusive and TDP1 inh inactive.
Screening CCCCCCCOC(=O)C1=C(C)Nc2ncnn2C1c1cccs1 (centres undefined) returned Giardia kill inactive, TDP1 cell noCPT 13µM, TDP1 cell CPT inconclusive, IL1B secr inh inactive, ELG1 DNA repair inconclusive and TDP1 inh inactive.
Screening COc1ccc(C(c2nnnn2Cc2ccccc2)N2CCN(C(=O)c3ccco3)CC2)cc1 (centres undefined) returned Giardia kill inactive, TDP1 cell noCPT inconclusive, TDP1 cell CPT inactive, IL1B secr inh inactive, ELG1 DNA repair inactive and TDP1 inh inactive.
`Cc1ccccc1OCc1nc(-c2ccc(NC(=O)c3ccco3)cc2)no1` gave Giardia kill inactive, TDP1 cell noCPT 23µM, TDP1 cell CPT inconclusive, IL1B secr inh inactive, ELG1 DNA repair inconclusive and TDP1 inh inactive.
Cn1nnc2c(NCc3ccccc3)ncnc21 was read as TDP1 cell noCPT inactive, TDP1 cell CPT inactive and TDP1 inh inactive.

Source: PubChem (National Center for Advancing Translational Sciences (NCATS))
